# Laboratory results published in the supplement of paper PMC6555819.
# System: LXRa homodimer (NR concentration 270 nM)
# Experiment: PBM binding z-score (relative to random genomic background probes); higher = stronger binding; sequences stand for … in GC…GCGATTGACAGCGTAGAATGAAGG
# Method in brief: (§1)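 For binding z-scores, the reference was random background probes on custom Agilent 4×180K protein-binding microarrays. These arrays were incubated 1 h with ligand-free nuclear receptor dimers in PBS pH 7.4, 2% milk, 0.02% Triton X-100, 1 mM DTT, 0.2 mg/mL BSA and 0.4 mg/ml salmon testes DNA. Fluorescence was scanned after antibody detection of each partner (one per run) and regression-normalized.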
row,Sequence,PBM binding z-score
1,TCAGACAGGTGAAGGTAACCCAGGTACGCAGTCG,0.143
2,CCTTACGGGTCAAGGTTATAACACGGGTGGTACG,0.233
3,CAAACTAGGTCACGAAGGGTCAAAGTCGAATGAC,4.6
4,GGAACGAGGGCAAAGTCGATAGCATCTGTCGACG,-0.902
5,TGAATGAGGTTATAAGAACAGGGAACGTTGCAAA,-0.262
6,CCTAGCAGGCCAGGGTCACTAAAGCATTTCGCTT,-0.472
7,ATCGAAAGGTCGAGGTGAATATAGAGAAAGGGAA,0.21
8,GCATATAGGTAATACAAGGTGAAAGTGCGATTGT,0.475
9,AATACAGGGTCACTAGGCCATAGTAGGTACGAAT,1.02
10,GCTTCTAGGTCAACTGATGGTCAGCTAAAGCTCG,0.562
11,TCATATAGGTAAATGCTAGGTGACAGTCCGATCT,-0.0198
12,CCTACTGGGCCATTCAGAGGTCATTCATCATATG,6.9
13,TCATATAGTTAAAGGTGAAAGTCGAACGATATGA,-0.183
14,CCTTACGGGTCACGGACAGGTTATAGCATTTGGA,0.422
15,CCGACTGGGGCATAAGGTTACGATAAGCCAGCCC,-0.328
16,GCTAGCAGGCCATTTGGCTCACTCAATGACGGGC,-0.83
17,CCTACTGGGCCAAAGTTCATTGATTCCAATGCTC,4.36
18,ACAGACCGGTGAGTGAAGGTAACTCAGCTGGACG,-0.654
19,TCTGCTAGGTCAACGACGGTCAGCTAATCTGCTA,0.203
20,ACTAGTTGGTCAGTTGAGGTCACACACAATTCGG,3.56

row,Sequence,PBM binding z-score
1,ACTTACGGGTCAACGAGGTTAGAGCACGCGTATA,0.422
2,TTACCAAGGTGAGCTAAGGTCGTTGATCCAACTC,-0.466
3,CGAACGAGGGCATGAGTTGATAGCCAATGCCGAT,-0.567
4,ATCTCTAGGTAAAAGTTCAGTGGATCCCGAGGAT,1.37
5,GCTGCTAGTTCAGGTTGGTCAGCTAACGGGTACG,-0.196
6,TCATATCGGTAAATGCTAGGTGAAAGTCCGATCT,0.17
7,ATGGAAAGGTCGAGGTGAGTATAGAGAAAGGGAA,0.547
8,CGAACTAGGTAATTGACAGGACAGTGAATAGTAA,0.0257
9,TAGCCCAGGTCATGCGGGCCAGTATAGTGTCGGC,0.136
10,CCTACTGGGCCATCATGTCATTGATATCAACGTT,-0.139
11,TATACAGGCTCAAAGGCCAGAGTACGAATGTCGA,-0.184
12,ATCTCTAGGTAAAGCTAGTTCAGTGAATGCAAAT,-0.0105
13,ATCTCTAGGTAAACATAGTTCAGTGAATGCAAAT,0.983
14,CCAGACAGGTGAGAAGGTATCTCAGCCTCGATTA,0.0657
15,ATCGAGAGGTCGAAGGTGAGTATACCCACCCGAA,-0.396
16,CCTACTGGACCAAAGGTCATTGATTCCAATGCTC,5.86
17,CGTCCAAGGTCAGCAGGCCAGTGAAAGCGACGTG,-0.314
18,AGAATGACGTTACCAAAGATCAGGGAAACGCTTG,-0.236
19,TCTGGGAGGACACGAAGGTCAGAGCTTTCCAGAG,0.204
20,ATACCAAGGTGATCGTGAGGTCGTTGTTACTAAC,0.763

# System: LXRb:RXRa (NR concentration 270 nM, RXRa partner concentration 90 nM)
# Experiment: as above
# Method in brief: as §1
row,Sequence,PBM binding z-score
1,TCAGACAGGTGAAGGTAACCCAGGTACGCAGTCG,0.546
2,CCTTACGGGTCAAGGTTATAACACGGGTGGTACG,3.44
3,CAAACTAGGTCACGAAGGGTCAAAGTCGAATGAC,6.6
4,GGAACGAGGGCAAAGTCGATAGCATCTGTCGACG,-0.096
5,TGAATGAGGTTATAAGAACAGGGAACGTTGCAAA,1.03
6,CCTAGCAGGCCAGGGTCACTAAAGCATTTCGCTT,1.78
7,ATCGAAAGGTCGAGGTGAATATAGAGAAAGGGAA,2.79
8,GCATATAGGTAATACAAGGTGAAAGTGCGATTGT,0.725
9,AATACAGGGTCACTAGGCCATAGTAGGTACGAAT,4
10,GCTTCTAGGTCAACTGATGGTCAGCTAAAGCTCG,2.48
11,TCATATAGGTAAATGCTAGGTGACAGTCCGATCT,0.519
12,CCTACTGGGCCATTCAGAGGTCATTCATCATATG,4.38
13,TCATATAGTTAAAGGTGAAAGTCGAACGATATGA,1.25
14,CCTTACGGGTCACGGACAGGTTATAGCATTTGGA,4.42
15,CCGACTGGGGCATAAGGTTACGATAAGCCAGCCC,0.815
16,GCTAGCAGGCCATTTGGCTCACTCAATGACGGGC,-1.31
17,CCTACTGGGCCAAAGTTCATTGATTCCAATGCTC,2.6
18,ACAGACCGGTGAGTGAAGGTAACTCAGCTGGACG,-0.711
19,TCTGCTAGGTCAACGACGGTCAGCTAATCTGCTA,1.97
20,ACTAGTTGGTCAGTTGAGGTCACACACAATTCGG,3.58

row,Sequence,PBM binding z-score
1,ACTTACGGGTCAACGAGGTTAGAGCACGCGTATA,3.9
2,TTACCAAGGTGAGCTAAGGTCGTTGATCCAACTC,0.977
3,CGAACGAGGGCATGAGTTGATAGCCAATGCCGAT,-0.0834
4,ATCTCTAGGTAAAAGTTCAGTGGATCCCGAGGAT,1.03
5,GCTGCTAGTTCAGGTTGGTCAGCTAACGGGTACG,-0.351
6,TCATATCGGTAAATGCTAGGTGAAAGTCCGATCT,0.39
7,ATGGAAAGGTCGAGGTGAGTATAGAGAAAGGGAA,2.81
8,CGAACTAGGTAATTGACAGGACAGTGAATAGTAA,-0.434
9,TAGCCCAGGTCATGCGGGCCAGTATAGTGTCGGC,1.9
10,CCTACTGGGCCATCATGTCATTGATATCAACGTT,0.0528
11,TATACAGGCTCAAAGGCCAGAGTACGAATGTCGA,-0.265
12,ATCTCTAGGTAAAGCTAGTTCAGTGAATGCAAAT,0.175
13,ATCTCTAGGTAAACATAGTTCAGTGAATGCAAAT,1.07
14,CCAGACAGGTGAGAAGGTATCTCAGCCTCGATTA,-0.418
15,ATCGAGAGGTCGAAGGTGAGTATACCCACCCGAA,1.74
16,CCTACTGGACCAAAGGTCATTGATTCCAATGCTC,5.23
17,CGTCCAAGGTCAGCAGGCCAGTGAAAGCGACGTG,2.31
18,AGAATGACGTTACCAAAGATCAGGGAAACGCTTG,-0.336
19,TCTGGGAGGACACGAAGGTCAGAGCTTTCCAGAG,1.3
20,ATACCAAGGTGATCGTGAGGTCGTTGTTACTAAC,1.32
